Screens deposited in PubChem BioAssay by National Center for Advancing Translational Sciences (NCATS).
A selection: hits, their analogues and other compounds. The true share with any hit is near 1.1%.
IMPase Li cell: cell-permeable IMPase inhibitors with lithium potentiation | Potency, µM (titrated, usually from 59.4 µM), for the others: at the top dose activity, negative = IMPase inhibition, usual class: inhibitors | CHO-M1 cells, IP1 TR-FRET (IP-One), carbachol + lithium | 0.35% of 210,000 active;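 also: IP1 builds up when IMPase is blocked and the TR-FRET signal falls; plate controls were basal vehicle for no effect and high inhibitor control for full effect; nearly all actives have a fitted effect of over 50% in size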
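IP1 accumulation measured by competitive TR-FRET in lysed CHO-M1 cells after 30 min compound exposure at 37C, with a small lithium addition to potentiate weak responses. Hill-equation AC50 from ratio and donor-channel data.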
Luc counter: blocks Kinase-Glo luciferase, a counter-screen artifact. Q27757. 0.28% of 200,000 active. Potency, µM (series often up to 38.3 µM), without a hit: at the highest dose activity change, negative = inhibition, usual class: inhibitors. Kinase-Glo luciferase, ATP luminescence, 8 min. AID 1379; also: nearly all actives have a fitted effect of over 60% in size
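Kinase-Glo luciferase light output from ATP and luciferin was measured with 10 uM ATP, within the enzyme's linear range. Buffer: 50 mM imidazole pH 7.2, 50 mM KCl, 7 mM MgCl2, 0.01% Tween 20, 0.05% BSA; luminescence read after 8 min at ambient temperature.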
NPSR antag: blocks cAMP signaling of the human neuropeptide S receptor. AID 1461. 1% of 220,000 active. Q6W5P4. CHO-NPSR cells, cAMP TR-FRET, antagonist mode. Potency, µM (top dose mostly 38.3 µM), for inactives: at the highest dose activity change, negative = inhibition, most hits filed as inhibitors; also: nearly all actives have a fitted effect of over 50% in size
Target sequence (Q6W5P4 whole entry, looked up): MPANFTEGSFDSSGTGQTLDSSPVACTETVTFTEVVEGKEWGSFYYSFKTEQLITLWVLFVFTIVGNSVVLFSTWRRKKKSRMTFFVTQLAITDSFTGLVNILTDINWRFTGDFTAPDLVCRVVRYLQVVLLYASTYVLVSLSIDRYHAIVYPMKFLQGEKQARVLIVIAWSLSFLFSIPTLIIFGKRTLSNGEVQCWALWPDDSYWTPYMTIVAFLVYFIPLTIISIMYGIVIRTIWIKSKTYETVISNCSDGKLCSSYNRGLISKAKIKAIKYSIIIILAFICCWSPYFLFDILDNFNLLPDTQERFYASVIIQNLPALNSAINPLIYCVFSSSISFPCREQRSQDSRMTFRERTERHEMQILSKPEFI
ERK EGF inh: inhibitors of EGF-stimulated ERK signaling pathway; AID 1454; Potency, µM (top dose mostly 11.5 µM), for the others: at the top dose activity change, negative = inhibition, hits mostly inhibitors; HEK293-V1b, EGF-stimulated phospho-ERK AlphaScreen; 0.41% of 130,000 active;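 also: plate controls were stimulated vehicle wells for no effect and unstimulated vehicle basal for full effect; nearly all actives have a fitted effect of over 55% in size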
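After overnight plating in 1% FBS, HEK293-V1b cells received test compound for half an hour, then a 5 min pulse of EGF (25 nM); ERK phosphorylation in lysates was read by bead-based AlphaScreen.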
The depositor's hits bear a star; ? = inconclusive; · = no result given; [ ] = remark or other dose. Calls follow the shape of the dose curve; as a rule, active = well fitted curve in the direction sought with a large enough effect; inconclusive = small, poorly fitted or top-dose-only effect, or another doubt; inactive = no such curve, though single readings can be large; an effect the other way counts as inactive or inconclusive. Unless noted, % is scaled to controls: 0 for no effect and ±100 for the full control effect; potency is read from the fitted curve at half-maximal effect.

SMILES	IMPase Li cell	Luc counter	NPSR antag	ERK EGF inh
Cc1cnc(CNc2ncnc3ccc(-c4c(C)noc4C)cc23)cn1	5%	·	·	·
Cc1ccc(NC(=O)c2ccco2)c([N+](=O)[O-])c1	-1%	-4%	13%	3%
CCc1ccc2n(-c3ccc(OC)cc3)c([S-])c(C(=O)Nc3cc(C)cc(C)c3)[n+]2c1	·	·	10µM*	-5%[57.5 µM]
Cc1noc(C)c1CSc1nc2ccccc2c(=O)n1-c1ccc(Cl)cc1	44%[38.3 µM]	0%	10µM*	·
CC(=O)c1ccc(NC(=O)COC(=O)c2ccccc2N=Nc2ccc(N(C)C)cc2)cc1	-3%	-13%	6%	28%
N.N.N.N.N.N.N.N.N.N.N.N.N.N.O.O.[Cl-].[Cl-].[Cl-].[Cl-].[Cl-].[Cl-].[Ru].[Ru].[Ru]	10%	-11%	?	16µM*
Cc1ccc(NC(=O)Nc2ccccc2C(N)=O)cc1	·	·	17%	6%[57.5 µM]
Cc1ccc(/C=C2\C(=O)ON=C2c2ccccc2)o1	-3%	0%	-10%	2%
O=C1C(SCCO)=C(SCCO)C(=O)c2ccccc21	64%	-10%	13µM*	?
NC1=NC[C@H](Cc2ccc(O)cc2)N1CC1CCCCC1	·	·	3%	-11%[57.5 µM]
COC(=O)[C@]1(C)CCC(c2ccc(C)cc2)=C(CC(=O)O)C1	5%	-3%[7.66 µM]	·	·
CCOC(=O)c1sc(=NC(=O)c2ccc(OC(C)C)cc2)n(C)c1C	?	0%	5µM*	-2%
CN(C)CCCN=C(N)N	0%	0%[7.66 µM]	·	·
O=C(c1ccc(F)cc1)N1CCN(c2ccc([N+](=O)[O-])cc2-n2cccc2)CC1	·	·	10µM*	9%[57.5 µM]
Cc1noc(C)c1-c1cc(Nc2ccccc2)ncn1	1%	·	·	·
Oc1c(C(c2ccc(Cl)cc2)N2CCCC2)cc(Cl)c2cccnc12 (centres undefined)	4%	1%	-57%	2%
COCCCn1cnc2c(c1=O)c1nc3ccccc3nc1n2-c1ccc(C)cc1	-4%[38.3 µM]	-2%	-12%[46.1 µM]	·
CC1=CN2C(=N)/C(=C/c3ccc([N+](=O)[O-])o3)C(=O)N=C2S1	22%	-7%	13µM*	?
CN(C)[C@H]1C(=O)C(C(=O)NCN2CCCC2)=C(O)[C@]2(O)C(=O)C3=C(O)c4c(O)cccc4[C@](C)(O)[C@H]3C[C@H]12	11%	-3%[7.66 µM]	·	·
Cc1ccccc1/C=N/NC(=O)c1sccc1C	-3%	13µM*	3%	-1%
CCN1/C(=C/c2ccc3cc(C)cc(C)c3[n+]2CC)Sc2cc(C)ccc21	11µM*	-20%	-40%	?
C=C[C@@H](C1=CC(=O)C(OC)=C(OC)C1=O)c1ccccc1	46%	3%	·	3%
O=C1c2ccccc2C(=O)c2c1oc(C(F)(F)F)c2C(=O)c1ccccc1	23%[38.3 µM]	1%	5µM*	·
COc1ccc2c(c1OC)C(Cc1ccccc1)N1CCc3cc4c(cc3C1=C2)OCO4 (centres undefined)	14%	-19%	·	-7%
O=C1OC(c2cc(I)c(O)c(I)c2)(c2cc(I)c(O)c(I)c2)c2ccccc21	23%	2%[39.9 µM]	·	·
SMILES	IMPase Li cell	Luc counter	NPSR antag	ERK EGF inh
O=C(Oc1ccc(Nc2ncnc3ccccc23)cc1)c1cccnc1	2%	-4%	6%	28µM*
COc1ccc(-c2cc3c(nn2)-c2ccccc2C3=O)cc1	7%	5µM*	-25%	-3%
CS(=O)(=O)Oc1ccc2c(c1)O/C(=C\C=C\c1ccccc1)C2=O	·	·	-45%	7.9µM*
COc1cc2cc(CN(CCc3ccccc3C)C(=S)NCCCN(C)C)c(=O)[nH]c2cc1OC	-1%	2%	5%[46.1 µM]	5%
O=C(Oc1ccc(Cl)c2cccnc12)c1ccco1	32%[38.3 µM]	-7%	4µM*	·
Cc1ccccc1N=CC1=C(O)c2ccccc2C1=O	-1%	13µM*	-38%	3%
c1ccc(-c2nc(-c3ccccn3)no2)cc1	-2%	3.2µM*	-24%[46.1 µM]	6%
COc1cc([C@@H]2c3cc4c(cc3[C@@H](O[C@@H]3O[C@H]5CO[C@@H](C)O[C@@H]5[C@@H](O)[C@H]3O)[C@@H]3COC(=O)[C@@H]23)OCO4)cc(OC)c1O	13%	2%	·	-3%
CCCCCCCC(=O)OC[C@H](CO)OC(=O)CCCCCCC	6%	2%	·	5%
CC1=NN(c2ccc(S(=O)(=O)O)cc2)C(=O)/C1=C\c1ccc(Cl)cc1	4%	-3%[7.66 µM]	·	·
COc1cc(NS(=O)(=O)c2ccc(NC(=S)NC(=O)/C=C/c3ccco3)cc2)ncn1	-5%	1%	10µM*	-3%
Cc1oc(-c2ccc3c(c2)OCCO3)cc1C(=O)NCC(=O)O	15%	-2%	46%	-17%
CCN(CC)c1ccc2c(Cl)c(Br)c(=O)oc2c1	?	-3%	3.2µM*	·
CCCCC(=NCCc1c(C)[nH]c2ccccc12)C1=C(O)CC(c2ccccc2)CC1=O (centres undefined)	9%	4%	7.9µM*	7%
OCCNCCCOc1cccc(Cl)c1Cl	0%	0%	·	-6%
CN(C)c1ccc(C2N([C@H](C#N)c3ccc(N(C)C)cc3)CCCN2[C@@H](C#N)c2ccc(N(C)C)cc2)cc1 (some centres undefined)	-17%	0%[7.66 µM]	·	·
Nc1ccc(N)c(Cl)c1	12%	·	·	·
O=C(Nc1ccc(OC(F)F)c(Cl)c1)Nc1ccc2c(c1)OCO2	7%[38.3 µM]	0%	-9%[46.1 µM]	·
CC(=O)OCCNc1cc(N2CCN(C)CC2)c2noc3c2c1C(=O)c1ccccc1-3	53%	-11%	10µM*	?
COc1cc2c(cc1OC)C(c1ccc(-c3ccccc3Cl)o1)=NCC2	34%[38.3 µM]	-23%	?	·
Cc1cc(C)cc(C(=N)c2ccccc2Cc2cccc3ccccc23)c1	8%	-1%[7.66 µM]	·	·
COc1ccc(-c2nc(N3CCCCCC3)sc2C(=O)c2ccccc2)cc1	3%[38.3 µM]	-4%	5µM*	·
Cc1cccc(-c2ccc(-c3cc(=O)oc4cc(C)cc(C)c34)cc2)c1	7%	3%[39.9 µM]	·	·
CCOC(=O)c1sc(N)c(C(=O)Nc2ccc(C)cc2C)c1C	·	-1%	·	·
COC(=O)c1sc(NC(=O)c2ccoc2C)nc1C	14%	7.9µM*	0%[46.1 µM]	3%
SMILES	IMPase Li cell	Luc counter	NPSR antag	ERK EGF inh
CCOC(=O)c1cnc(-n2nc(C)cc2C)nc1Nc1ccc(C)cc1	1%	2%	1.3µM*	·
CC(C)C[C@H](NC(=O)c1nc[nH]c1C(=O)N[C@@H](CCCCNC(=O)OC(C)(C)C)C(=O)OC(C)(C)C)C(=O)OC(C)(C)C	·	·	10µM*	1%[57.5 µM]
CC(=O)N=c1sc2nc3ccccc3nc2n1N(C(C)=O)C(C)=O	13µM*	1%	13µM*	·
CC(C)C[C@@H](CC(=O)N[C@@H](CCC(=O)O)CC(=O)O)NC(=O)[C@@H]1CNCC[C@H]1NC(=O)C[C@H](CCCN)NC(=O)C[C@H](Cc1c[nH]c2ccccc12)NC(=O)[C@@H]1CCCC[C@H]1N	9%	3%	·	-2%
CCOC(=O)C1CCCN(c2ccc(NC(=O)c3snc4c(=O)[nH]cnc34)cc2)C1 (centres undefined)	-5%[38.3 µM]	-2%	16µM*	·
C=C(CCC12O[C@H](C(=O)O)[C@@](O)(C(=O)O)[C@](C(=O)O)(O1)[C@H](OC(=O)/C=C/[C@@H](C)C[C@@H](C)CC)[C@H]2O)[C@@H](OC(C)=O)[C@H](C)Cc1ccccc1	-2%	2%[39.9 µM]	·	·
CC1=CC(C)(C)N(S(=O)(=O)c2ccc(F)cc2)c2ccccc21	36%[38.3 µM]	-3%	?	·
COCC(=O)Nc1ccc(-c2cn3cccnc3n2)cc1	11µM*	-19%	-9%[46.1 µM]	·
O=[N+]([O-])c1ccc(Cl)c(-c2ccc(/C=N/c3c(-c4ccco4)nc4ccccn34)o2)c1	8%[38.3 µM]	-2%	-17%[46.1 µM]	·
CNc1sc(C(=O)c2ccccc2F)c(N)c1-c1nc2ccccc2s1	51%[38.3 µM]	-3%	4µM*	·
